As usually defined, the AC50 is the concentration giving half of the maximal activity seen.

A short description of assay [1]: ATG_M_32_CIS: Attagene CIS-FACTORIAL HepG2 Assay for M32 Transcription Factor (Internal Marker) (AID 2282949).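 Further: background control marker of the multiplexed CIS panel rather than a real target.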 The following applies: HepG2 Attagene cis-factorial M32 reporter, mRNA; actives raise or lower the signal. In short, it runs like this:
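HepG2 cells transiently transfected with multiplexed cis-regulated reporter units, dosed 24 h. Reporter mRNA quantified by RT-PCR, 6-FAM labelling, HpaI digestion and capillary electrophoresis; bidirectional fit vs DMSO.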

Assay [2] is described as follows: ATG_M_06_CIS: Attagene CIS-FACTORIAL HepG2 Assay for M06 Transcription Factor (Internal Marker) (AID 2282950). The following applies: HepG2 Attagene CIS-FACTORIAL M06 internal marker reporter; actives raise or lower the signal. In outline:
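HepG2 cells transiently transfected with cis-regulated multiple reporter transcription units were exposed to chemical for 24 h; reporter mRNA was quantified by RT-PCR, 6-FAM primer labelling, HpaI digestion and capillary electrophoresis, fitted bidirectionally against DMSO.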

The target in assay [3] is Hypoxia-inducible factor 1-alpha (Homo sapiens) (UniProt Q16665). The experiment in a line: ATG_HIF1a_CIS: Attagene CIS-FACTORIAL HepG2 Assay for human Hypoxia Inducible Factor 1 (HIF1A) (AID 2282951). The following applies: HepG2 Attagene cis-factorial HIF1a reporter transcription; actives raise or lower the signal. In short, it runs like this:
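In this multiplexed cell assay, HepG2 cells bearing transfected cis reporters are dosed for 24 h and reporter mRNA is read by RT-PCR plus capillary electrophoresis; signal increases and decreases are both scored against DMSO.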

For assay [4], the target named is Hepatocyte nuclear factor 6 (Homo sapiens) (UniProt Q9UBC0). The assay can be described thus: ATG_HNF6_CIS: Attagene CIS-FACTORIAL HepG2 Assay for human Hepatocyte Nuclear Factor 6 (HNF6) (AID 2282952). The following applies: HepG2 Attagene cis-factorial HNF6 reporter transcription; actives raise or lower the signal. In outline:
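HepG2 cells transiently transfected with cis-element-driven multiplexed reporter units measuring endogenous transcription factor activity. After 24 h exposure, reporter mRNA quantified by RT-PCR, FAM-labelled fragments and capillary electrophoresis; bidirectional fitting versus DMSO.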

Assay [5] has as its target Heat shock factor protein 1 (Homo sapiens) (UniProt Q00613). The experiment in a line: ATG_HSE_CIS: Attagene CIS-FACTORIAL HepG2 Assay for human Heat Shock Transcription Factor 1 (HSE) (AID 2282953). The following applies: HepG2 HSE cis-reporter, Attagene RNA transcription; actives raise or lower the signal. In outline:
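HepG2 cells transiently transfected with multiple reporter transcription units under cis-regulatory promoter control, measuring endogenous transcription factor activity. After 24 h chemical exposure, reporter mRNA quantified by RT-PCR, fluorescent labelling, HpaI digestion and capillary electrophoresis; bidirectional fit versus DMSO.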

The nature of assay [6]: ATG_MRE_CIS: Attagene CIS-FACTORIAL HepG2 Assay for human Metal Responsive Element (MRE) (AID 2282954). The following applies: HepG2 MRE cis-reporter transcription, Attagene multiplex; actives raise or lower the signal. In outline: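 Step one: transfect HepG2 with cis-regulated reporter units. Step two: dose 24 h. Step three: isolate RNA, RT-PCR, 6-FAM label, HpaI digest, capillary electrophoresis. Fit bidirectionally to DMSO.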

Assay [7] has as its target Paired box protein Pax-6 (Homo sapiens) (UniProt P26367). The experiment in a line: ATG_Pax6_CIS: Attagene CIS-FACTORIAL HepG2 Assay for human Paired Box 6 (PAX6) (AID 2282956). The following applies: HepG2 CIS-FACTORIAL PAX6 reporter transcription, RNA readout; actives raise or lower the signal. In outline: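 HepG2 cells transiently transfected with multiplexed cis-promoter reporter units (endogenous TF activity) were dosed for 24 h. Reporter mRNA was quantified by RT-PCR, 6-FAM labeling, HpaI digestion and capillary electrophoresis; bidirectional fitting versus DMSO baseline.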

Assay [8] can be described thus: ATG_PXRE_CIS: Attagene CIS-FACTORIAL HepG2 Assay for human Pregnane X Receptor Element (PXRE) (AID 2282957). The following applies: HepG2 Attagene CIS-FACTORIAL PXRE reporter, mRNA; actives raise or lower the signal. In outline: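 HepG2 cells transiently transfected with cis-element-driven multiplexed reporter units; after 24 h chemical exposure, reporter mRNA measured by RT-PCR, 6-FAM labelling, HpaI digestion and capillary electrophoresis. Bidirectional fitting relative to DMSO.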

Assay [9] can be described thus: ATG_RORE_CIS: Attagene CIS-FACTORIAL HepG2 Assay for human RAR-related Orphan Receptor Element (RORE) (AID 2282959). The following applies: HepG2 Attagene cis-factorial RORE reporter, mRNA; actives raise or lower the signal. In outline: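 Fluorescence intensity of reporter-specific cDNA fragments, separated by capillary electrophoresis, gives the signal. Source: HepG2 liver cells transiently transfected with cis-element reporters and exposed 24 h; DMSO-normalized bidirectional fit.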

Assay [10] in a line: ATG_Sox_CIS: Attagene CIS-FACTORIAL HepG2 Assay for human SRY-box transcription factor (SOX) (AID 2282960). The following applies: HepG2 Attagene cis-factorial SOX reporter, mRNA; actives raise or lower the signal. In short, it runs like this: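 After 24 h of chemical treatment, transfected HepG2 reporter cells are lysed for total RNA. Transcript levels come from RT-PCR with labelled primer extension and capillary electrophoresis, analysed bidirectionally versus DMSO.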

Assay [11] has as its target Transcription factor Sp1 (Homo sapiens) (UniProt P08047). The experiment in a line: ATG_Sp1_CIS: Attagene CIS-FACTORIAL HepG2 Assay for human Specificity Protein 1 (Sp1) (AID 2282961). The following applies: HepG2 Sp1 cis-reporter transcription, actives raise or lower the signal. In outline: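 Sp1-driven reporter mRNA, read as capillary electrophoresis fluorescence after RT-PCR, in transiently transfected HepG2 cells dosed for 24 h; signal change in either direction relative to DMSO.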

Assay [12] in a line: ATG_SREBP_CIS: Attagene CIS-FACTORIAL HepG2 Assay for human Sterol Regulatory Element Binding (SREBP) (AID 2282962). The following applies: HepG2 Attagene cis-factorial SREBP reporter, mRNA; actives raise or lower the signal. In short, it runs like this:
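HepG2 cells transiently transfected with multiplexed cis-element reporter units report endogenous transcription factor activity. After 24 h of chemical exposure, reporter mRNA was quantified by RT-PCR, 6-FAM labelling, HpaI digestion and capillary electrophoresis; bidirectional fits used DMSO as baseline.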

Assay [13] deals with Signal transducer and activator of transcription 3 (Homo sapiens) (UniProt P40763). The experiment in a line: ATG_STAT3_CIS: Attagene CIS-FACTORIAL HepG2 Assay for human Signal Transducer and Activator of Transcription 3 (STAT3) (AID 2282963). The following applies: HepG2, Attagene cis-factorial STAT3 reporter transcription; actives raise or lower the signal. In outline:
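Transcript-level reporter assay. HepG2 transient MRTU transfection, 24 h exposure, fluorescence detection after RT-PCR and CE; DMSO baseline.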

Assay [14] can be described thus: ATG_TA_CIS: Attagene CIS-FACTORIAL HepG2 Assay for human TA Basal Promoter (AID 2282964). The following applies: HepG2 Attagene CIS-factorial TA basal promoter reporter; actives raise or lower the signal. In outline:
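HepG2 cells transiently transfected with multiplexed cis-promoter reporter units, dosed 24 h. Reporter mRNA measured by RT-PCR, 6-FAM labelling, HpaI digestion and capillary electrophoresis; bidirectional fit versus DMSO baseline, serving as background control.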

Assay [15] is described as follows: ATG_TAL_CIS: Attagene CIS-FACTORIAL HepG2 Assay for human TAL Basal Promoter (AID 2282966).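 Further: background control endpoint measuring basal TAL promoter reporter mRNA not a specific factor.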 The following applies: HepG2 Attagene cis-factorial TAL promoter reporter; actives raise or lower the signal. In outline:
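HepG2 cells transiently transfected with multiplexed cis-promoter reporter units, dosed 24 h. Reporter mRNA quantified by RT-PCR, 6-FAM labelling, HpaI digestion and capillary electrophoresis; TAL basal promoter serves as background control, fitted bidirectionally versus DMSO.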

Assay [16] in a line: ATG_TGFb_CIS: Attagene CIS-FACTORIAL HepG2 Assay for human Transforming Growth Factor (TGF) (AID 2282967). The following applies: HepG2 Attagene CIS TGFb reporter, mRNA transcription; actives raise or lower the signal. In short, it runs like this:
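HepG2 cells transiently transfected with cis-promoter-driven multiplexed reporter units; 24 h compound exposure. Reporter mRNA measured by RT-PCR, 6-FAM labeling, HpaI digestion and capillary electrophoresis; bidirectional fit versus DMSO baseline.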

A short description of assay [17]: ATG_TCF_b_cat_CIS: Attagene CIS-FACTORIAL HepG2 Assay for human T-Cell-Factor with beta-catenin (TCF/b-cat) (AID 2282965). The following applies: HepG2 TCF/beta-catenin cis-reporter transcription, actives raise or lower the signal. In outline:
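Using capillary electrophoresis as the read-out, labelled reporter cDNA fragments from transiently transfected HepG2 were sized and quantified. Exposure lasted 24 hours; activity in either direction was referenced to DMSO.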

A short description of assay [18]: ATG_PPRE_CIS: Attagene CIS-FACTORIAL HepG2 Assay for human Peroxisome Proliferator-activated Response Element (PPRE) (AID 2282958). The following applies: HepG2 PPRE cis-element reporter, Attagene transcription factor profiling; actives raise or lower the signal. In outline:
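Multiplexed reporter transcription units under cis-regulatory promoters were transfected into HepG2 cells to capture endogenous factor activity. A 24 h incubation preceded RNA isolation and fluorescent RT-PCR fragment analysis.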

Assay [19] is described as follows: ATG_VDRE_CIS: Attagene CIS-FACTORIAL HepG2 Assay for human Vitamin D Receptor Element (VDRE) (AID 2282968). The following applies: HepG2 VDRE cis-reporter transcription, actives raise or lower the signal. In short, it runs like this: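 RT-PCR/CE readout of reporter mRNA; HepG2, transient transfection, 24 h dosing; DMSO baseline; bidirectional analysis.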

The source holds several records for some structures; these can differ, active in one and inactive in another. Activity calls are given as the source filed them. How the source made its calls: active means hit-call score of the fitted dose curve at least 0.9, where 1 is the maximum; inactive means score below 0.9.

Sequence of Paired box protein Pax-6 (Homo sapiens) (P26367 whole entry, looked up): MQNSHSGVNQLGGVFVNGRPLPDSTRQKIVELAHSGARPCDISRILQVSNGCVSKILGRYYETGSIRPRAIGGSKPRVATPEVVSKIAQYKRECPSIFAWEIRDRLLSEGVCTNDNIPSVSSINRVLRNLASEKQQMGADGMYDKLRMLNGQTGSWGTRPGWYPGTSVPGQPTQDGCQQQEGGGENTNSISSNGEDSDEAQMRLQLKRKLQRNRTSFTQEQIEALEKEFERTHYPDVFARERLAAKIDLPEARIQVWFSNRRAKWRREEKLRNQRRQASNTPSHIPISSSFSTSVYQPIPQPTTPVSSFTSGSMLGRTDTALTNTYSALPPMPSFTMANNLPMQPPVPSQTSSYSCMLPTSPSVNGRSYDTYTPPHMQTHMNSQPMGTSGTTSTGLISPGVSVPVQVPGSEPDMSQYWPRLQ
Sequence of Transcription factor Sp1 (Homo sapiens) (P08047 whole entry, looked up): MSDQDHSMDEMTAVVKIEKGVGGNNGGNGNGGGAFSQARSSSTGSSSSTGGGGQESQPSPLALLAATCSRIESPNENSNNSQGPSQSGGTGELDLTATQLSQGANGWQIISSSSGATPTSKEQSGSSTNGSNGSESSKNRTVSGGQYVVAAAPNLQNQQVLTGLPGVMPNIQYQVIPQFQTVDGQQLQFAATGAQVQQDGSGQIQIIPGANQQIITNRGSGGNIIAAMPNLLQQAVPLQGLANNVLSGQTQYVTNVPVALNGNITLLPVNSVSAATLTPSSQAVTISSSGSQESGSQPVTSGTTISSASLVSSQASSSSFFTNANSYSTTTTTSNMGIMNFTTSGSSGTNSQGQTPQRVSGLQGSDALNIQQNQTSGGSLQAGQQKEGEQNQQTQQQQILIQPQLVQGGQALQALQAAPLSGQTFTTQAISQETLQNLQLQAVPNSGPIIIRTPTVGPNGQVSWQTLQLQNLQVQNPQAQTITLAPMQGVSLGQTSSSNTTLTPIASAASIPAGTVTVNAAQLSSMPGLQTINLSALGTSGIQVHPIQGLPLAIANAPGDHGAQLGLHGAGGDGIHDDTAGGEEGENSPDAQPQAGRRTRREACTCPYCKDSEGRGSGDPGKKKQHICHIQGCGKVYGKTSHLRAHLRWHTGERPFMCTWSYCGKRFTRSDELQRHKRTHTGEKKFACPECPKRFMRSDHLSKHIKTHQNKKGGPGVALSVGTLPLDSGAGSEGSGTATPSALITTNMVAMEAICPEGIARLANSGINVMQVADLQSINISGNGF
Sequence of Heat shock factor protein 1 (Homo sapiens) (Q00613 whole entry, looked up): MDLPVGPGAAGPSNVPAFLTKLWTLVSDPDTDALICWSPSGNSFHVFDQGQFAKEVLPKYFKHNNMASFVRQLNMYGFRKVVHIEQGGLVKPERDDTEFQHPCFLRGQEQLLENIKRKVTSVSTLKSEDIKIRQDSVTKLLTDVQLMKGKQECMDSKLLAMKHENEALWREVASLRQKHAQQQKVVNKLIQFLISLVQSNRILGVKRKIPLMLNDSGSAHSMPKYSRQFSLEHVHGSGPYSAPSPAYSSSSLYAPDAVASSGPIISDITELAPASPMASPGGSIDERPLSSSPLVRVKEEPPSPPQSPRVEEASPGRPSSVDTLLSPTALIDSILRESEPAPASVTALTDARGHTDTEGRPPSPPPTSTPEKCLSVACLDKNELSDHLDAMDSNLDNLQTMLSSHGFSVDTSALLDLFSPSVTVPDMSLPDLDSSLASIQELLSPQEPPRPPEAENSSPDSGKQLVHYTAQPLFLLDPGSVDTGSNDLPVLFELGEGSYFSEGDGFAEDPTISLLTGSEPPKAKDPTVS
Sequence of Signal transducer and activator of transcription 3 (Homo sapiens) (P40763 whole entry, looked up): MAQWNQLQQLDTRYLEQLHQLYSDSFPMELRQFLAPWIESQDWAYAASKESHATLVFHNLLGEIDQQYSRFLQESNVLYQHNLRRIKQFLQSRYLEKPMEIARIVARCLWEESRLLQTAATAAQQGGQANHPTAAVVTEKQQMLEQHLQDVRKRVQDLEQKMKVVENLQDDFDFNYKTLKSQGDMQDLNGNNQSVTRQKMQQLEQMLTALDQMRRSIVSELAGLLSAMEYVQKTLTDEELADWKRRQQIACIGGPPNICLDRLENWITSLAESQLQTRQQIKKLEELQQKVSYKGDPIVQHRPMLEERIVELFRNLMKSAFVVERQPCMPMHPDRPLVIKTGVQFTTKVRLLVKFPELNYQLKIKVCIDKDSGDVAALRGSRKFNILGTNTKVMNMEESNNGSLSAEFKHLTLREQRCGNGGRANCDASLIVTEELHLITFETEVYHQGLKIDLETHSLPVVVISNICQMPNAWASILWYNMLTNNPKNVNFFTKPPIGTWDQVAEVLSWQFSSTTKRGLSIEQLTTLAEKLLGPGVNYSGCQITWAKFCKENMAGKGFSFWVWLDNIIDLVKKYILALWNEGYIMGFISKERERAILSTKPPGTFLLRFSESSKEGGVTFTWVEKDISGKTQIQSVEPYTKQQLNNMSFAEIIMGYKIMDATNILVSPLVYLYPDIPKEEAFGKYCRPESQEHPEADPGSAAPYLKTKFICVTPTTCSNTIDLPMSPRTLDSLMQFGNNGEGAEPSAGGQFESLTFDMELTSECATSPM
Sequence of Hypoxia-inducible factor 1-alpha (Homo sapiens) (Q16665 whole entry, looked up): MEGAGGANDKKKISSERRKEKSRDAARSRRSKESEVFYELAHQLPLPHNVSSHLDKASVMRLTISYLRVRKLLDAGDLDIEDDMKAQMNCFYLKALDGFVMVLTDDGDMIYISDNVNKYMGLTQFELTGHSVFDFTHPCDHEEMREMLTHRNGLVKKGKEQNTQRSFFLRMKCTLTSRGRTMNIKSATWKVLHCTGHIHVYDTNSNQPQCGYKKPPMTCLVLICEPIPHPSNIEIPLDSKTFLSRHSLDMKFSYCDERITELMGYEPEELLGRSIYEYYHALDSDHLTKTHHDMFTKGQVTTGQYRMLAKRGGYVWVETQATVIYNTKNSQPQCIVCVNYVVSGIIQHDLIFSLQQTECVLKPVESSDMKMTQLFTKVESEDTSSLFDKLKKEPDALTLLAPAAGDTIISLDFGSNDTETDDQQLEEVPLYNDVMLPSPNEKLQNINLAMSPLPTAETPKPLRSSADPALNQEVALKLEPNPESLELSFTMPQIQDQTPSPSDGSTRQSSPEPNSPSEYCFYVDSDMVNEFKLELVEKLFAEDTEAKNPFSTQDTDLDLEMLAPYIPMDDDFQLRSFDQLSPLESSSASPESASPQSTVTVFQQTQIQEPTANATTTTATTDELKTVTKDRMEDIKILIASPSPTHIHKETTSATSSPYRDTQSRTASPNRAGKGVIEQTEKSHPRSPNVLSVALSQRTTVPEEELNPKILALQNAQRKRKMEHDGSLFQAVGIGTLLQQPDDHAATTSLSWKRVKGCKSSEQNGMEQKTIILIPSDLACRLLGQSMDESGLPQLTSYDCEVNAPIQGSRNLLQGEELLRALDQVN
Sequence of Hepatocyte nuclear factor 6 (Homo sapiens) (Q9UBC0 whole entry, looked up, the tested form may be a part): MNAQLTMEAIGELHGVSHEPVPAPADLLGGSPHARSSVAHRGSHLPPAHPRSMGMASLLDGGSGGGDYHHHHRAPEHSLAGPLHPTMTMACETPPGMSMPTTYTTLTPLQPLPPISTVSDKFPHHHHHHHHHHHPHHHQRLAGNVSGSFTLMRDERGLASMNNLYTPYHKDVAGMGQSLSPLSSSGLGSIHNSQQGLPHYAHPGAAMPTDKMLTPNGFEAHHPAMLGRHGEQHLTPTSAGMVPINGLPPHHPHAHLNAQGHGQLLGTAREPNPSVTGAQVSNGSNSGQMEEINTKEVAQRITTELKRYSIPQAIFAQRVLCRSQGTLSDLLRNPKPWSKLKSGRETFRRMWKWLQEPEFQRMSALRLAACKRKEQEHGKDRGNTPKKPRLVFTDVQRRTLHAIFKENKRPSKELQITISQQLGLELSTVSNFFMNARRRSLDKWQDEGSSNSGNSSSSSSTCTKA

Regarding `O=[N+]([O-])c1ccccc1O`, the result in assay [1], in assay [2], in [3], in assay [4], in assay [5] and in assay [6] was inactive. Further, the result in assay [7], in assay [8], in assay [9], in assay [10], in assay [11] and in [12] was inactive. Moreover, the outcome in [13], in assay [14], in assay [15] and in assay [16] was inactive. The AC50 in [8] was 26.7 µM (active).

Take `BrCCCCBr`: the result in assay [1], in assay [2], in [3], in [4], in assay [5] and in assay [6] was inactive. Also, the molecule was classed as inactive in assay [7], in assay [8], in assay [9], in assay [10], in [11] and in assay [12]. The molecule was classed as inactive in assay [13], in assay [14], in [17] and in [15].

For `C=CC(=O)NC(C)(C)CC(C)=O`, the molecule was classed as inactive in assay [1], in assay [2], in assay [3], in assay [4], in assay [5] and in [6]. Also, the molecule was called inactive in [7], in assay [8], in [18], in assay [9], in assay [10] and in assay [11]. The call in assay [12], in assay [13], in [14], in assay [17], in assay [15] and in assay [16] was inactive. Besides, in [19], the call was inactive.

With `CC(C)(C1CCC(O)CC1)C1CCC(O)CC1` (stereo not given), the molecule was classed as inactive in assay [1], in assay [2], in [3], in assay [4], in assay [5] and in [6]. In addition, the outcome in assay [7], in [9], in assay [10], in [11], in assay [12] and in assay [13] was inactive. The molecule was classed as inactive in [14], in [17], in [15], in assay [16] and in assay [19]. Further, the concentration at half-maximal activity (AC50) in assay [8] is 35.3 µM (active).

Source of the values: PubChem BioAssay (EPA / NIEHS).
